Experimental data as given in PubChem BioAssay.
Several values for one entry are separate records, joined by “and”; a condition that tells them apart may be missing. Identical values can stand only once. Some structures have more than one record in an assay (separate samples or runs), and their calls can disagree. Activity calls are given as the source filed them.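 The calls were made as follows, unless noted: active = inhibition at or above 50% relative to wild type and mutant plate controls; inactive = inhibition below 50%.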

Columns and labels:
[1] = inhibitors of TNFa-induced NFkB p65 translocation, primary screen, imaging, HUVEC, MLSMR starter and 10KST1 sets (AID 438;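 active = inhibition above 20% together with a positive visual image hit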;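 also: compound added about 3h40 before a 20 min TNFalpha stimulation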;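 as to inhibition: signal is the nuclear over cytoplasmic p65 intensity ratio per well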); conditions: HUVEC TNFa-induced p65 nuclear translocation; cell count: measured here: nuclei count (cytotoxicity indicator), at 2.08 µM; inhibition: at 2 µM, stronger effect = higher value, 0% TNFa-plus-vehicle, 100% no-TNFa wells
[2] = inhibitors of mutant huntingtin aggregation, primary screen, imaging, exon1htt(103Q)mCFP cells, high-content imaging (AID 483;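 active = visual image review flags a hit and inhibition of aggregation exceeds 20%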;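 also: compound exposure lasted 3 days before fixation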;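 as to nuclei count: percent of the per-plate median nuclei count of sample wells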); conditions: exon1htt(103Q)mCFP cell line, aggregate imaging, at 2 µM; inhibition of aggregation: stronger effect = higher value; nuclei count: measured here: cell count, toxicity
[3] = inhibitors of E-selectin induction by TNFa, primary screen, imaging, HUVEC, immunofluorescence, MLSMR starter and 10KST1 sets (AID 487;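 active = visually confirmed hit in the image check and inhibition above 20%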;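 as to inhibition: signal is fraction of cell area covered by stained E-selectin grains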;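 as to nuclei count: 100% = median nuclei count of all wells on the same plate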); conditions: HUVEC TNFalpha-induced E-selectin immunofluorescence imaging, at 2 µM; inhibition: stronger effect = higher value; nuclei count: measured here: cell number, toxicity
[4] = DUSP6 inhibitors restoring Erk phosphorylation by chemical complementation, primary imaging in DUSP6-transfected HeLa (AID 609;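 active = compounds giving at least 50% inhibition in the cell-based MKP-3 phosphatase rescue imaging test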;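 as to inhibition: phospho-Erk level distribution per well compared with pooled transfected vehicle control wells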); conditions: HeLa MKP-3 transfected, phospho-Erk imaging KS statistic, at 10 µM, cells stimulated with TPA for 15 min
[5] = molecular target: Dual specificity protein phosphatase 6 (Homo sapiens) (UniProt Q16828); test: as above; conditions: HeLa MKP-3 transfected, phospho-Erk imaging KS statistic; at 10 µM; stronger effect = higher value; cells stimulated with TPA for 15 min
[6] = molecular target: Voltage-gated potassium channel subunit beta-2 (Rattus norvegicus) (UniProt P62483); test: KvBeta enzyme negative modulators, primary screen, biochemical, NADPH fluorescence (AID 622;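 active = fluorescence slope higher than the sample average by over 3 SD, cut at about -0.22 in these data, passing the limit was not always enough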;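 also: slope of raw intensity against log time taken from 70 to 1610 s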); conditions: recombinant KvBeta, 4-cyanobenzaldehyde reduction, at 10 µM, stronger effect = higher value
[7] = molecular target: Voltage-gated potassium channel subunit beta-2 (Rattus norvegicus) (UniProt P62483); test: KvBeta positive modulators, primary screen, biochemical, NADPH fluorescence (AID 623;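 active = NADPH fluorescence slope more negative than the mean of all samples by about 3 SD, 99.7% confidence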;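 also: fluorescence intensity change per second fitted from 20 to 320 s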); conditions: Recombinant KvBeta, NADPH fluorescence decrease slope, 10 min; at 10 µM; stronger effect = lower value
[8] = molecular target: Alpha-2C adrenergic receptor (Homo sapiens) (UniProt P18825); test: modulators of alpha2C/GIRK thallium flux, primary screen, cell-based, HEK293 alpha2C/GIRK1/2 (AID 624;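 active = fluorescence slope after compound addition differing from the mean of all screened samples at 99.7% confidence, in either direction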;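 also: slope of fluorescence ratio to pre-addition baseline per second over 15 to 24 s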); conditions: thallium flux BTC fluorescence, at 10 µM, actives lie on both sides
[9] = inhibitors of larval lipid processing in zebrafish, primary screen, whole organism, PED6 fluorescence, gall bladder and intestine (AID 686;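 active = a full or partial loss of lipid-probe fluorescence in the fish gall bladder, intestine or both, judged by eye; inactive = no fluorescence loss, or compound toxic to the fish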;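 also: larvae 5 to 7 days old with five fish per well; signal comes from phospholipase A2 cleavage of quenched PED6 carried via bile; overnight exposure to compound and PED6 before scoring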); conditions: Zebrafish larvae PED6 lipid processing, fluorescence scoring; screened at 20 µM (by protocol)
[10] = inhibitors of Chlamydomonas gravitaxis, primary screen, whole organism, Chlamydomonas reinhardtii, WT vs cilia-less mutant, absorbance, 96-well (AID 463189); conditions: OD600 absorbance, 2 days, at 10 µM, stronger effect = higher value;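 also: 0% = wild type cc124 cells in DMSO and 100% = ciliumless bld1 mutant cells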
[11] = inhibitors of Sendai virus-induced IRF3 signaling, primary screen, TLR/RLR signaling modifier project, cell-based, Sendai virus stimulus, luciferase, 10K MLSCN set (AID 602276;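 active = inhibition at or above 50% at 10 µM; inactive = inhibition below 50%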;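 also: firefly luciferase from ISG56 promoter only with Renilla not read in this screen; 0% = Sendai virus plus DMSO and 100% = medium plus DMSO without virus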); conditions: HEK293 RL24 IRF3 luciferase reporter, at 10 µM, stronger effect = higher value
[12] = inhibitors of poly I:C-induced TLR3 signaling, primary screen, cell-based, poly I:C stimulus, luciferase, 10K MLSCN set (AID 602277;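 active = inhibition of the reporter signal at or above 50%; inactive = inhibition below 50%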); conditions: HEK293-TLR3 RL24 IRF3 luciferase reporter, at 10 µM, stronger effect = higher value
[13] = measured here: cell density z-score
[14] = measured here: nuclear c-Myc green intensity z-score
[15] = measured here: nuclear pErk red intensity z-score, stronger effect = higher value

Chain of Alpha-2C adrenergic receptor (Homo sapiens) (P18825 whole entry, looked up): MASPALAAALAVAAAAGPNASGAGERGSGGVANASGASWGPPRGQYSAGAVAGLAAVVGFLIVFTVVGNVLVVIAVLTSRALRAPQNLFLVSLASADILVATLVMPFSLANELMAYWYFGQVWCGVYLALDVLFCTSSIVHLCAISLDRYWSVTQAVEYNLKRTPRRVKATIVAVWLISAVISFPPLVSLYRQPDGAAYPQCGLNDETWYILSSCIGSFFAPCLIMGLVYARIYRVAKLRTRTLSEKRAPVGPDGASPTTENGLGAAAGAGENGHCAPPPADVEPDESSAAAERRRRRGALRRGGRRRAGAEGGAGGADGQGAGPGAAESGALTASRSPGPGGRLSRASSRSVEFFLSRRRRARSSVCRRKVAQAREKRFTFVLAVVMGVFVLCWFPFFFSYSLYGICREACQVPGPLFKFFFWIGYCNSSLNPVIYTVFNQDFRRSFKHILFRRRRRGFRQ
Chain of Dual specificity protein phosphatase 6 (Homo sapiens) (Q16828 whole entry, looked up): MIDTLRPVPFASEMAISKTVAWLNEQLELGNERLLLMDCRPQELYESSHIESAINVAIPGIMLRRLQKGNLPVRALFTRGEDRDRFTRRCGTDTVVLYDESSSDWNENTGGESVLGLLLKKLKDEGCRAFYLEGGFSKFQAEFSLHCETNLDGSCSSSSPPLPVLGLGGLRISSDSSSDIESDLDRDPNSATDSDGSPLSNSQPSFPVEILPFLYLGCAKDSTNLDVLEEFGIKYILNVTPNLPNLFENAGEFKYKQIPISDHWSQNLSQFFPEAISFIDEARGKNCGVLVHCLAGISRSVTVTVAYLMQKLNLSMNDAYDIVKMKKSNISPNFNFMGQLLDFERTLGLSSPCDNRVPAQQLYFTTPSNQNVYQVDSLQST
Chain of Voltage-gated potassium channel subunit beta-2 (Rattus norvegicus) (P62483 whole entry, looked up): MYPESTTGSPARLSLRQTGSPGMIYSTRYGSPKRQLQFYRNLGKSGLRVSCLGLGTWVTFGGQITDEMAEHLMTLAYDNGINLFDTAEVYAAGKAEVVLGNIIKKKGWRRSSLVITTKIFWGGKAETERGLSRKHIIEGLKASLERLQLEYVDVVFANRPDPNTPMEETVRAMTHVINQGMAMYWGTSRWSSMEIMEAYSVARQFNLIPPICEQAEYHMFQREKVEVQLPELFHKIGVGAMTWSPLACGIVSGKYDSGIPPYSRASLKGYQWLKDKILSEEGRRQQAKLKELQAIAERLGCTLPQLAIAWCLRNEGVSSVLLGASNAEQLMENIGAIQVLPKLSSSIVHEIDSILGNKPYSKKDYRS

## CCOC(=O)c1c(C)n(C)c2ccc(OC)c(NC(=O)CCN3CCSCC3)c12
[1]
  cell count: 476
  inhibition: 3% (inactive)
[2]
  inhibition of aggregation: 5.7% (inactive)
  nuclei count: 112%
[3]
  inhibition: -134% (inactive)
  nuclei count: 114%
[4]; [13]
  z-score: -2.21
[4]; [14]
  z-score: 0.452
[4]; [15]
  z-score: 0.641
[5]
  inhibition: -9.66% (inactive)
[6]
  fluorescence slope: -0.464 (inactive)
[7]
  NADPH fluorescence slope: -6.9e-05 (inactive)
[8]
  slope: 0.00572 (inactive)
[9]
  outcome: inactive
[10]
  inhibition: 4.14% (inactive)
[11]
  inhibition: 24.4% (inactive)
[12]
  inhibition: 28.3% (inactive)

## O=C1CSC(=Nc2ccc(O)cc2)N1c1ccc(O)cc1
[1]
  cell count: 380
  inhibition: -9.5% (inactive)
[2]
  inhibition of aggregation: 3.6% (inactive)
  nuclei count: 95.8%
[3]
  inhibition: -49.6% (inactive)
  nuclei count: 92.5%
[4]; [13]
  z-score: 1.48
[4]; [14]
  z-score: 1.47
[4]; [15]
  z-score: -2.2
[5]
  inhibition: 9.82% (inactive)
[6]
  fluorescence slope: -0.463 (inactive)
[7]
  NADPH fluorescence slope: -0.000339 (inactive)
[8]
  slope: 0.00571 (inactive)
[9]
  outcome: inactive
[10]
  inhibition: -9.81% (inactive)
[11]
  inhibition: 17.9% (inactive)
[12]
  inhibition: 25% (inactive)

## O=C1OC(c2ccc(O)cc2)(c2ccc(O)cc2)c2ccccc21
[1]
  cell count: 608
  inhibition: -5% (inactive)
[2]
  inhibition of aggregation: 4.4% (inactive)
  nuclei count: 77.9%
[3]
  inhibition: -50.7% (inactive)
  nuclei count: 116%
[4]; [13]
  z-score: 2.02
[4]; [14]
  z-score: -0.265
[4]; [15]
  z-score: -1.6
[5]
  inhibition: 21.2% (inactive)
[6]
  fluorescence slope: -0.449 (inactive)
[7]
  NADPH fluorescence slope: -6.8e-05 (inactive)
[8]
  slope: 0.00467 (inactive)
[9]
  outcome: inactive
[10]
  inhibition: -5.48% (inactive)
[11]
  inhibition: 11.5% (inactive)
[12]
  inhibition: 41.9% (inactive)

## CN(Cc1ccccc1)Cc1c[nH]c2ccccc12
[1]
  cell count: 531
  inhibition: -15.1% (inactive)
[2]
  inhibition of aggregation: -1% (inactive)
  nuclei count: 83.3%
[3]
  inhibition: -35.1% (inactive)
  nuclei count: 121%
[4]; [13]
  z-score: -0.293
[4]; [14]
  z-score: -1.22
[4]; [15]
  z-score: -1.11
[5]
  inhibition: -4.27% (inactive)
[6]
  fluorescence slope: -0.409 (inactive)
[7]
  NADPH fluorescence slope: -4.2e-05 (inactive)
[8]
  slope: 0.00379 (inactive)
[9]
  outcome: inactive
[10]
  inhibition: 22.7% (inactive)
[11]
  inhibition: 13.3% (inactive)
[12]
  inhibition: 24.2% (inactive)

## Cc1cccc(N2C(=O)CC(N3CCN(Cc4ccc(Cl)cc4)CC3)C2=O)c1 (stereo not given)
[1]
  cell count: 544
  inhibition: -6.1% (inactive)
[2]
  inhibition of aggregation: 17.3% (inactive)
  nuclei count: 110%
[3]
  inhibition: -107% (inactive)
  nuclei count: 132%
[4]; [13]
  z-score: 1.1
[4]; [14]
  z-score: -1.84
[4]; [15]
  z-score: -0.334
[5]
  inhibition: 3.56% (inactive)
[6]
  fluorescence slope: -0.551 (inactive)
[7]
  NADPH fluorescence slope: -3.6e-05 (inactive)
[8]
  slope: 0.00524 (inactive)
[9]
  outcome: inactive
[10]
  inhibition: -12.9% (inactive)
[11]
  inhibition: 16.4% (inactive)
[12]
  inhibition: 18% (inactive)

## CN1CCN(CCCN2c3ccccc3Sc3ccc(Cl)cc32)CC1
[1]
  cell count: 625
  inhibition: -0.8% (inactive)
[2]
  inhibition of aggregation: 6.1% (inactive)
  nuclei count: 98.7%
[3]
  inhibition: -67.5% (inactive)
  nuclei count: 115%
[4]; [13]
  z-score: 0.0938
[4]; [14]
  z-score: 1.34
[4]; [15]
  z-score: 0.8
[5]
  inhibition: 30.1% (inactive)
[6]
  fluorescence slope: -0.449 (inactive)
[7]
  NADPH fluorescence slope: 1.3e-05 (inactive)
[8]
  slope: 0.00441 (inactive)
[9]
  outcome: inactive
[10]
  inhibition: 96.7% (active) and 24.7% (inactive)
[11]
  inhibition: 17.3% (inactive)
[12]
  inhibition: 22.7% (inactive)

## CC(=O)OCC(=O)[C@@]12OC3(CCCC3)O[C@@H]1C[C@H]1[C@@H]3CCC4=CC(=O)C=C[C@]4(C)[C@@]3(F)[C@@H](O)C[C@@]12C
[1]
  cell count: 609
  inhibition: -5.2% (inactive)
[2]
  inhibition of aggregation: -15.8% (inactive)
  nuclei count: 51.6%
[3]
  inhibition: -15.3% (inactive)
  nuclei count: 118%
[4]; [13]
  z-score: 0.724
[4]; [14]
  z-score: 0.328
[4]; [15]
  z-score: 0.81
[5]
  inhibition: 5.42% (inactive)
[6]
  fluorescence slope: -0.54 (inactive)
[7]
  NADPH fluorescence slope: -2.6e-05 (inactive)
[8]
  slope: 0.0055 (inactive)
[9]
  outcome: inactive
[10]
  inhibition: 22.1% (inactive)
[11]
  inhibition: 8.27% (inactive)
[12]
  inhibition: 39.3% (inactive)

## Cc1cn([C@H]2C[C@H](N=[N+]=[N-])[C@@H](CO)O2)c(=O)[nH]c1=O
[1]
  cell count: 663
  inhibition: -4% (inactive)
[2]
  inhibition of aggregation: 1.9% (inactive)
  nuclei count: 102%
[3]
  inhibition: -133% (inactive)
  nuclei count: 128%
[4]; [13]
  z-score: -0.406
[4]; [14]
  z-score: -0.912
[4]; [15]
  z-score: 2.26
[5]
  inhibition: -6.41% (inactive)
[6]
  fluorescence slope: -0.476 (inactive)
[7]
  NADPH fluorescence slope: 3.5e-07 (inactive)
[8]
  slope: 0.00535 (inactive)
[9]
  outcome: inactive
[10]
  inhibition: -6.84% (inactive)
[11]
  inhibition: 17.8% (inactive)
[12]
  inhibition: 37% (inactive)

## CC(=O)O[C@]1(C(C)=O)CC[C@H]2[C@@H]3C[C@H](C)C4=CC(=O)CC[C@]4(C)[C@H]3CC[C@@]21C
[1]
  cell count: 605
  inhibition: 2.3% (inactive)
[2]
  inhibition of aggregation: 0.3% (inactive)
  nuclei count: 94.8%
[3]
  inhibition: -47.8% (inactive)
  nuclei count: 119%
[4]; [13]
  z-score: 1.33
[4]; [14]
  z-score: -0.458
[4]; [15]
  z-score: 0.835
[5]
  inhibition: 12.4% (inactive)
[6]
  fluorescence slope: -0.521 (inactive)
[7]
  NADPH fluorescence slope: -6e-06 (inactive)
[8]
  slope: 0.00379 (inactive)
[9]
  outcome: inactive
[10]
  inhibition: -2.6% (inactive)
[11]
  inhibition: 8.39% (inactive)
[12]
  inhibition: 46.7% (inactive)

## CCCC(CCC)C(=O)OC1C[C@H]2CC[C@@H](C1)[N+]2(C)C (stereo not given in full)
[1]
  cell count: 587
  inhibition: -4.2% (inactive)
[2]
  inhibition of aggregation: 35.6% (inactive)
  nuclei count: 88.1%
[3]
  inhibition: -72.6% (inactive)
  nuclei count: 132%
[4]; [13]
  z-score: 0.0581
[4]; [14]
  z-score: 0.732
[4]; [15]
  z-score: -0.0735
[5]
  inhibition: 9.37% (inactive)
[6]
  fluorescence slope: -0.488 (inactive)
[7]
  NADPH fluorescence slope: -5e-05 (inactive)
[8]
  slope: 0.0052 (inactive)
[9]
  outcome: inactive
[10]
  inhibition: 17.7% (inactive)
[11]
  inhibition: 18.2% (inactive)
[12]
  inhibition: 42.2% (inactive)
